Experimental findings from PubChem BioAssay (NCATS) are described below.

Test [1] can be described thus: qHTS for Inhibitors of the Functional Ribonucleoprotein Complex (vRNP) of Lassa (LASV) Arenavirus: LASV Primary Screen - GLuc reporter signal (AID 1347082; calls by dose curve; tested in HEK293 reporter line; note: nearly all actives have a fitted effect of over 60% in size).
Test [2] is described as follows: qHTS for Inhibitors of the Functional Ribonucleoprotein Complex (vRNP) of Lassa (LASV) Arenavirus: Viability assay - alamar blue signal for LASV Primary Screen (AID 1347083; calls by dose curve; tested in HEK293 reporter line; note: nearly all actives have a fitted effect of over 80% in size). Background: qHTS replaces the single test concentration by a dilution series.
A short description of test [3]: qHTS for Inhibitors of the Functional Ribonucleoprotein Complex (vRNP) of Lymphocytic Choriomeningitis Arenaviruses (LCMV): Viability assay - alamar blue signal for LCMV Primary Screen (AID 1347085; calls by dose curve; tested in HEK293 reporter line; note: nearly all actives have a fitted effect of over 80% in size).
For test [4], the target named is Nucleoprotein (Lymphocytic choriomeningitis virus (strain Armstrong)) (UniProt P09992). The experiment in a line: qHTS for Inhibitors of the Functional Ribonucleoprotein Complex (vRNP) of Lymphocytic Choriomeningitis Arenaviruses (LCMV): LCMV Primary Screen - GLuc reporter signal (AID 1347086). Note: nearly all actives have a fitted effect of over 70% in size.

Structures are written as SMILES. Where “and” joins values, the source holds several entries; their conditions need not be identical. Equal entries are not always repeated. Results filed as inconclusive are left out. A number with no mark means an inactive call. Calls of active or inactive are those of the source. Unless noted, calls come from the whole dose curve. Square brackets hold non-standard residues; d marks the D form. Peptide text beside a SMILES is read from it. * marks the point of attachment. Sta = CC(C)C[C@H](N)[C@@H](O)CC(=O)O; Isovaleryl = CC(C)CC(=O)*
Potency is the fitted concentration of half-maximal effect.

Chain of Nucleoprotein (Lymphocytic choriomeningitis virus (strain Armstrong)) (P09992 whole entry, looked up): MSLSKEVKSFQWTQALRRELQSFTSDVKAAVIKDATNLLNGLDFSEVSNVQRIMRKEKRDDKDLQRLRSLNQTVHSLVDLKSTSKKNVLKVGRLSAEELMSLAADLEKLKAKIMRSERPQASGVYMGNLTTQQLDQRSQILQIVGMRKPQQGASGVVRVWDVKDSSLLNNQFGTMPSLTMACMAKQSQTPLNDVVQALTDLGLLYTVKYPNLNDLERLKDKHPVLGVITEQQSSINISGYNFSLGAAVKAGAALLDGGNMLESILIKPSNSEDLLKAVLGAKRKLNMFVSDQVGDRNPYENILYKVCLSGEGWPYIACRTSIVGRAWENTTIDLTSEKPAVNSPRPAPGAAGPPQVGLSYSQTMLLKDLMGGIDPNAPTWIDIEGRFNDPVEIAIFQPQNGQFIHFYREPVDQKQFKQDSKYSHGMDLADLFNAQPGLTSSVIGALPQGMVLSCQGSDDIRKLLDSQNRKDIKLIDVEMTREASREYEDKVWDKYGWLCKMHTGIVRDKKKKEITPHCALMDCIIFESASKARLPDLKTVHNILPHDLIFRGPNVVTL

As for `NS(=O)(=O)c1ccc(N2CCCCS2(=O)=O)cc1`, the Potency result in test [1], in test [2], in test [3] and in test [4] was “inactive” each time.
Consider `O=C(O)CCC(=O)Nc1ccc(S(=O)(=O)Nc2nccs2)cc1`, for which the Potency result in test [1], in test [2], in test [3] and in test [4] was “inactive” in each case.
For `CCOc1cc(N)c(Cl)cc1C(=O)NCC1CN(Cc2ccc(F)cc2)CCO1` (centres undefined), the Potency result in test [1], in test [2], in test [3] and in test [4] was “inactive” throughout.
On to `NS(=O)(=O)c1cc2c(cc1Cl)NC(C1CC3C=CC1C3)NS2(=O)=O` (centres undefined), for which the Potency entry in test [1], in test [2], in test [3] and in test [4] was “inactive” in each case.
For the compound `CCCCOc1ccc(C(=O)CCN2CCCCC2)cc1`, the Potency result in test [1], in test [2], in test [3] and in test [4] was “inactive” each time.
On to `COc1cc2c(cc1OC)C(C(C(=O)N(CCc1ccc(OC)c(OC)c1OC)CCc1ccc(OC)c(OC)c1OC)c1ccccc1)=NCC2` (centres undefined), for which the Potency entry in test [1], in test [2], in test [3] and in test [4] was “inactive” each time.
Turning to `CC1=C(C(=O)O)N2C(=O)[C@@H](NC(=O)[C@H](N)C3=CCC=CC3)[C@H]2SC1`, the Potency result in test [1], in test [2], in test [3] and in test [4] was “inactive” throughout.
For `N/C(=N\N=C\c1ccc(Cl)cc1)N/N=C/c1ccc(Cl)cc1`, the Potency entry in test [1], in test [2], in test [3] and in test [4] was “inactive” each time.
`C#C[C@]1(O)CC[C@H]2[C@@H]3[C@H](C)CC4=C(CCC(=O)C4)[C@H]3CC[C@@]21C`: the Potency result in test [1], in test [2], in test [3] and in test [4] was “inactive” each time.
Regarding `CCCC(C(=O)OCCN(CC)CC)(c1ccccc1)c1ccccc1`, the Potency entry in test [1], in test [2], in test [3] and in test [4] was “inactive” in each case.
Take `CC(C)(C)CC(=O)OCC(=O)[C@@]1(O)CC[C@H]2[C@@H]3CCC4=CC(=O)C=C[C@]4(C)[C@H]3[C@@H](O)C[C@@]21C`: the Potency entry in test [1], in test [2], in test [3] and in test [4] was “inactive” throughout.
On to `CN(C)c1ccc(C(=C2C=CC(=[N+](C)C)C=C2)c2ccc(N(C)C)cc2)cc1`, for which the Potency in test [1] was 1220 nM (active); in test [2], 3850 nM (active); in test [3], 5.62 µM (active) and 3.85 µM (active); in test [4] it was 1530 nM (active).
For `c1ccc(C(O[C@H]2CCCN(CCc3ccc4c(c3)OCO4)C2)c2ccccc2)cc1`, the Potency result in test [1], in test [2], in test [3] and in test [4] was “inactive” throughout.
As to `Cc1c(F)cc2c(=O)c(C(=O)O)cn3c2c1CCC3C` (centres undefined), the Potency result in test [1], in test [2], in test [3] and in test [4] was “inactive” in each case.
Take `CCOC(=O)C1=C[C@]2(CC)CCCN3CCc4c(n1c1ccccc41)[C@@H]32`: the Potency entry in test [1], in test [2], in test [3] and in test [4] was “inactive” in each case.
On to `CC(C)CC(=O)N[C@H](C(=O)N[C@H](C(=O)N[C@@H](CC(C)C)[C@@H](O)CC(=O)N[C@@H](C)C(=O)N[C@@H](CC(C)C)[C@@H](O)CC(=O)O)C(C)C)C(C)C` (Isovaleryl-VV[Sta]A[Sta]-OH), for which the Potency result in test [1], in test [2], in test [3] and in test [4] was “inactive” in each case.
Turning to `CCN1CCCC(OC(=O)C(c2ccccc2)c2ccccc2)C1` (centres undefined), the Potency result in test [1], in test [2], in test [3] and in test [4] was “inactive” in each case.
In the case of `O=C(Nc1ccc(C(=O)O)c(O)c1)c1ccccc1`, the Potency entry in test [1], in test [2], in test [3] and in test [4] was “inactive” each time.
In the case of `Cc1c(C)n(Cc2ccccc2)c2ccc(C(=O)OCCN(C)C)cc12`, the Potency result in test [1], in test [2], in test [3] and in test [4] was “inactive” each time.
For the compound `C=C1C[C@H]2[C@@H]3C=C(C)C4=CC(=O)CC[C@]4(C)[C@H]3CC[C@]2(C)[C@@]1(OC(C)=O)C(C)=O`, the Potency entry in test [1], in test [2], in test [3] and in test [4] was “inactive” throughout.
For the compound `C=CCc1ccccc1OCC(O)CNC(C)C` (centres undefined), the Potency result in test [1], in test [2], in test [3] and in test [4] was “inactive” throughout.
In the case of `Cc1nnc(C(=O)NC(C)(C)c2nc(C(=O)NCc3ccc(F)cc3)c(O)c(=O)n2C)o1`, the Potency entry in test [1], in test [2], in test [3] and in test [4] was “inactive” throughout.
For the compound `CCCn1cnc2c1c(=O)n(CCCCC(C)=O)c(=O)n2C`, the Potency entry in test [1], in test [2], in test [3] and in test [4] was “inactive” each time.
On to `NC(CSCC(=O)O)C(=O)O` (centres undefined), for which the Potency entry in test [1], in test [2], in test [3] and in test [4] was “inactive” in each case.
As to `O=c1[nH]cnc2c1ncn2[C@@H]1O[C@H](CO)[C@@H](O)[C@H]1O`, the Potency result in test [1], in test [2], in test [3] and in test [4] was “inactive” throughout.
Regarding `CC(=O)O[C@H]1C[C@@H]2CC[C@@H]3[C@H](CC[C@@]4(C)[C@H]3C[C@H]([N+]3(C)CCCCC3)[C@@H]4OC(C)=O)[C@@]2(C)C[C@@H]1N1CCCCC1`, the Potency result in test [1], in test [2], in test [3] and in test [4] was “inactive” each time.
In the case of `CCOC(CN1CCN(CC(C)C(=O)c2ccccc2)CC1)c1ccccc1` (centres undefined), the Potency entry in test [1], in test [2], in test [3] and in test [4] was “inactive” each time.
As for `CC1(C)O[C@@H]2C[C@H]3[C@@H]4C[C@H](F)C5=CC(=O)C=C[C@]5(C)[C@H]4[C@@H](O)C[C@]3(C)[C@]2(C(=O)CO)O1`, the Potency entry in test [1], in test [2], in test [3] and in test [4] was “inactive” in each case.
As to `CC(=O)c1ccc2c(c1)N(CCCN(C)C)c1ccccc1S2`, the Potency entry in test [1], in test [2], in test [3] and in test [4] was “inactive” each time.
Turning to `CN(Cc1ccc(C(C)(C)C)cc1)Cc1cccc2ccccc12`, the Potency result in test [1], in test [2], in test [3] and in test [4] was “inactive” throughout.
`CC(=O)[C@H]1CC[C@H]2[C@@H]3CC=C4C[C@@H](O)CC[C@]4(C)[C@H]3CC[C@]12C`: the Potency entry in test [1], in test [2], in test [3] and in test [4] was “inactive” in each case.
For the compound `C=CCc1cc(OC)c(O)c(C(=O)NCCO)c1`, the Potency entry in test [1], in test [2], in test [3] and in test [4] was “inactive” each time.
Regarding `CN(C)[C@@H](CCOc1cccc2ccccc12)c1ccccc1`, the Potency result in test [1], in test [2], in test [3] and in test [4] was “inactive” in each case.
On to `Fc1ccc(C(c2ccc(F)cc2)N2CCNCC2)cc1`, for which the Potency result in test [1], in test [2], in test [3] and in test [4] was “inactive” each time.
For `O=C1OC(c2ccc(O)cc2)(c2ccc(O)cc2)c2ccccc21`, the Potency result in test [1], in test [2], in test [3] and in test [4] was “inactive” throughout.
Consider `COc1cc(C(=O)OCCCN2CCCN(CCCOC(=O)c3cc(OC)c(OC)c(OC)c3)CC2)cc(OC)c1OC`, for which the Potency result in test [1], in test [2], in test [3] and in test [4] was “inactive” each time.
